This passage reports composite z-score, z-score and composite Z-score results from PubChem BioAssay.

For test [1], the system named is Human papillomavirus type 1a protein E7 (residues 44-93). Description: HPV1a E7 fragment binders on microarrays, primary screen, biochemical, small-molecule microarray, residues 44-93, 635 nm fluorescence (AID 1108).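 Also: E7 fragment applied at 1 µg/mL in TBST for 1 h at 4 C; score combines spot fluorescence with its signal to noise ratio.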 Particulars: small-molecule microarray binding, fluorescence 635 nm; higher = more signal.
Test [2] can be described thus: modulators of HCV replicon luciferase signal, primary screen, HCV replication inhibitor project, Huh7 cells, luciferase reporter (AID 1109).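 Also: huh7 hepatoma cells harbouring a luciferase neomycin HCV replicon reporter; luciferase luminescence as measure of HCV replicon replication; test concentration not given here.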 The conditions noted are these: 48 h, higher = more signal. A general note: Replicon systems follow genome replication, usually without infectious particles.
For test [3], the target named is Left-right determination factor 2 (Homo sapiens) (UniProt O00292). In words: LEFTY2 binders on small-molecule microarrays, primary screen, biochemical, small-molecule microarray, 635 nm fluorescence scan (AID 1110). Particulars: LEFTY2 binding, higher = more signal.
In test [4] the target is Calmodulin-1 (Homo sapiens) (UniProt P0DP23). In words: CALM1 binders on microarrays, EGTA buffer, profiling panel, biochemical, small-molecule microarray, Cy5-labelled CALM1 (AID 1111).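 Also: labelled calmodulin applied in Tris saline Tween buffer holding calcium plus EGTA and DTT.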 Particulars: Cy5-CALM1 binding fluorescence, higher = more signal.
For test [5] the target is unchanged. Description: calcium-bound CALM1 binders on microarrays, profiling panel, artefact control for SMM control-protein annotation, biochemical, small-molecule microarray, Cy5-labelled CALM1, plus calcium (AID 1112).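 Also: score merges spot fluorescence with signal to noise from triplicate slides.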 The conditions noted are these: Cy5-CALM1 binding fluorescence, higher = more signal.
The nature of test [6]: small-molecule microarray binders of probe aWnt5a, primary screen, biochemical, biotinylated probe, 635/667 nm fluorescence (AID 1113).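 Also: score merges 667 nm fluorescence intensity with signal-to-noise per printed feature.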 Particulars: higher = more signal.
Test [7] can be described thus: small-molecule microarray binders of probe aShh, primary screen, biochemical, biotinylated probe, 635/667 nm fluorescence (AID 1114).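 Also: probe is biotin-labelled aShh protein from a stem cell growth factor screen; measures binding of labelled protein to compounds printed on the slide; score merges feature fluorescence at 667 nm with signal-to-noise.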 The conditions noted are these: higher = more signal.
Test [8] can be described thus: small-molecule microarray binders of probe aNog, primary screen, biochemical, biotinylated probe, 635/667 nm fluorescence (AID 1115).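 Also: probe is biotinylated aNog protein used at 0.15 µg/mL for 1 h at 4 C; z-score combines 667 nm fluorescence of each spot with its signal to noise.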 The conditions noted are these: higher = more signal.
Test [9] deals with Torsin-1A-interacting protein 1 (Homo sapiens) (UniProt Q5JTV8). Description: LAP1 binders from COS7 cell lysate, primary screen, small-molecule microarray, 635/667 nm fluorescence (AID 1116). The conditions noted are these: COS7-hLAP1 lysate binding, 635 nm fluorescence, higher = more signal.
In test [10] the target is Alpha-bungarotoxin (Bungarus multicinctus) (UniProt P60615). In words: alpha-bungarotoxin binders on microarray, profiling panel, artefact control for SMM control protein annotation, biochemical, small-molecule microarray, Alexa647 label, 635/667 nm fluorescence (AID 1117). Particulars: alpha-BTX-A647 binding fluorescence, higher = more signal.
The target of a further test is Albumin (Bos taurus) (UniProt P02769). In words: bovine serum albumin binders on microarray, profiling panel, artefact control for SMM control protein annotation, biochemical, small-molecule microarray, Alexa647 label, 635/667 nm fluorescence (AID 1118).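 Also: score merges 667 nm emission intensity and signal-to-noise per printed compound spot.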 Particulars: BSA-A647 binding, fluorescence 635 nm, higher = more signal.
Test [11] can be described thus: small-molecule microarray binders of probe aXIP, primary screen, biochemical, NeuroSMM set, 635/667 nm fluorescence (AID 1119).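 Also: probe is the protein aXip251-270 applied at 1 µg/mL to compound-printed slides; binding of probe to printed compounds measured as 667 nm fluorescence plus signal to noise.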 The conditions noted are these: higher = more signal, called active from +8 up or from −8 down.
Test [12] can be described thus: small-molecule binders of probe aNOTCH3, primary screen, biochemical, small-molecule microarray, 635/667 nm fluorescence (AID 1120).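 Also: probe is a biotin-tagged antibody raised against NOTCH3 rather than NOTCH3 protein; score merges spot fluorescence near 667 nm with spot signal to noise.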 Particulars: higher = more signal.
Test [13] can be described thus: small-molecule binders of probe aNOTCH2, primary screen, biochemical, small-molecule microarray, 635/667 nm fluorescence (AID 1121).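 Also: score merges feature fluorescence read at 667 nm with its signal to noise.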 Particulars: higher = more signal.
The target in test [14] is Carbonic anhydrase 2 (Homo sapiens) (UniProt P00918). Description: CAII small-molecule binders, profiling panel, biochemical, small-molecule microarray, Alexa647-labelled CAII (AID 1122). Particulars: CAII-A647 binding fluorescence, higher = more signal.
Test [15] is described as follows: COS7 lysate on small-molecule microarray, probe aHis, 635 nm (AID 1123).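 Also: z-score combines 667nm fluorescence intensity with signal-to-noise per printed compound spot.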 Particulars: COS7 cell lysate, fluorescence, higher = more signal.
A short description of test [16]: compound binding in COS7 lysate, probe aLAP1, primary screen, cell lysate, small-molecule microarray (AID 1124).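 Also: lysate comes from COS7 cells expressing LAP1 and is applied at 0.3 µg/mL; score merges spot fluorescence near 667 nm with signal-to-noise over triplicate slides.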 Particulars: probe aLAP1, fluorescence, higher = more signal.
For another test, the system named is Sam68 (KHDRBS1). In words: Sam68 small-molecule binders, primary screen, biochemical, small-molecule microarray, 635 nm fluorescence (AID 1125).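 Also: score merges 667 nm channel intensity with signal to noise over triplicate slides.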 Particulars: small-molecule microarray binding, higher = more signal.
Test [17] concerns Chordin-like protein 2 (CHRDL2). Description: CHRDL2 small-molecule binders, primary screen, biochemical, small-molecule microarray, 635 nm fluorescence (AID 1126).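 Also: printed compound slides probed with Chrdl2 protein at 4 µg/mL for 1 h at 4 C; score merges 667 nm emission intensity with signal to noise over three replicate slides.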 Particulars: small-molecule microarray binding, fluorescence 635 nm; higher = more signal.
The target of test [18] is Concanavalin-A (Canavalia ensiformis) (UniProt P02866). Description: ConA small-molecule binders, primary screen, artefact control for SMM control protein annotation, biochemical, small-molecule microarray, Alexa647 label, 635 nm (AID 1127).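 Also: z combines 667 nm emission intensity with signal-to-noise across three replicate slides.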 Particulars: ConA-A647 binding fluorescence, higher = more signal.

Molecules are shown by their SMILES. Calls of active or inactive are those of the source.

Sequence of Albumin (Bos taurus) (P02769 whole entry, looked up): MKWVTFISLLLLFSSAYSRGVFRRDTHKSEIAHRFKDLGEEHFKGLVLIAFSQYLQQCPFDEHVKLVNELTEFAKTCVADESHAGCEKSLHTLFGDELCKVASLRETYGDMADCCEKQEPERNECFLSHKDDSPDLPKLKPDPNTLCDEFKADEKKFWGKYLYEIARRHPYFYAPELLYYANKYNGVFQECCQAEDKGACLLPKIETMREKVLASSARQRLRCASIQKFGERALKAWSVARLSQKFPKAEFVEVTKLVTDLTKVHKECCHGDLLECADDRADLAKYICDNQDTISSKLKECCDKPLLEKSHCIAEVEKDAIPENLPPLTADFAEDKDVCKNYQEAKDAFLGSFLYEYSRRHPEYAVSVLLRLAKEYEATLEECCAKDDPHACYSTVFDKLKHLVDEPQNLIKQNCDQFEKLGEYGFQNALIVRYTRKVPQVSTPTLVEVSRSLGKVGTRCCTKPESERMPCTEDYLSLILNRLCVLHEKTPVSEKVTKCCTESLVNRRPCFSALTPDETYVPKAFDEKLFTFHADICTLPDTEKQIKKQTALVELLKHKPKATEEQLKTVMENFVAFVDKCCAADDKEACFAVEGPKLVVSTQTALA
Sequence of Torsin-1A-interacting protein 1 (Homo sapiens) (Q5JTV8 whole entry, looked up): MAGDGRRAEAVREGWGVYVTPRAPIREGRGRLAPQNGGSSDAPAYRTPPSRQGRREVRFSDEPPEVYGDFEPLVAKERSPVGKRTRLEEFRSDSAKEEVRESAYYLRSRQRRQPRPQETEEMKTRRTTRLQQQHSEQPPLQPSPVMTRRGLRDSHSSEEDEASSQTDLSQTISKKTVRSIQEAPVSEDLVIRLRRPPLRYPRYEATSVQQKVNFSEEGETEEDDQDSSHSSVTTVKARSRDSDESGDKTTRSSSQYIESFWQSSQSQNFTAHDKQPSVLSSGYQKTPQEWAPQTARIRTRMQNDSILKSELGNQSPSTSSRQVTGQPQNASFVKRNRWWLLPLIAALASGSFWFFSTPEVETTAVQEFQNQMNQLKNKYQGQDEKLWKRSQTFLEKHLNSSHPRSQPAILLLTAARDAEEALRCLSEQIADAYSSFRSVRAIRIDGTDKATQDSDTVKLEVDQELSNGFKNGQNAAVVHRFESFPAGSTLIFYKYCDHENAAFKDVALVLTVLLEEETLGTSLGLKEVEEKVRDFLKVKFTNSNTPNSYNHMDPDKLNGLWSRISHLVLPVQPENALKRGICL
Sequence of Left-right determination factor 2 (Homo sapiens) (O00292 whole entry, looked up): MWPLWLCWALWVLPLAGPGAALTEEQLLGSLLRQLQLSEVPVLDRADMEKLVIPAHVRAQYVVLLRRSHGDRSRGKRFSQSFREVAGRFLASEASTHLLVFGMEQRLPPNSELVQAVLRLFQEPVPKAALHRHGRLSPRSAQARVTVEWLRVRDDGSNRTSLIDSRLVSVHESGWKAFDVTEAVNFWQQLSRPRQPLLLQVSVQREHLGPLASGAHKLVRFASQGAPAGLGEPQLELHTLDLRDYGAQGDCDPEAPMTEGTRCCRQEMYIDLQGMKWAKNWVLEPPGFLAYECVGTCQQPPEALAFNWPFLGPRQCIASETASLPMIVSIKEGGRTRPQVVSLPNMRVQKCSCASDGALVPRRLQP
Sequence of Concanavalin-A (Canavalia ensiformis) (P02866 whole entry, looked up): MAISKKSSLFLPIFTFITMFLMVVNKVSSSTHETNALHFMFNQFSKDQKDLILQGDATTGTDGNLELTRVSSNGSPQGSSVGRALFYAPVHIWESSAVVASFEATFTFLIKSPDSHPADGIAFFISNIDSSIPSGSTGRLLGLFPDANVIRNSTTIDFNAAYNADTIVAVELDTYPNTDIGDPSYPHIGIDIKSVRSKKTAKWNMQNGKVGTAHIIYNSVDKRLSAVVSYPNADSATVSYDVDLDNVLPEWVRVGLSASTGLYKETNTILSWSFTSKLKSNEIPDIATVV
Sequence of Alpha-bungarotoxin (Bungarus multicinctus) (P60615 whole entry, looked up): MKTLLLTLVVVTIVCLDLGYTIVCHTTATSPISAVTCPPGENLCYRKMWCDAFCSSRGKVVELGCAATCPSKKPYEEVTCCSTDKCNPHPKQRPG

Take `C=CCC(OC(C)=O)[C@@H]1[C@@H](N(Cc2ccc(-c3cccc(C(F)(F)F)c3)o2)C(=O)c2cccc3ccccc23)c2cc(OCCCO)ccc2N1C(=O)c1ccc(-c2ccccc2)cc1` (stereo not given in full): the composite z-score in test [1] was -0.535; in test [3], 0.0289; in test [4] it was -0.638; in [5], 0.219; in test [6], -0.22; in [7], -0.138. Further, the composite z-score was -0.182 in test [8]; -0.465 in [9]; 0.143 in test [10]; -0.0913 with Albumin (Bos taurus); 0.0058 in test [12]; -0.053 in [13]. Besides, the composite z-score in test [14] is -0.406; in test [15] it was -0.647; in test [16] it was -0.272; in the test on Sam68 (KHDRBS1), -0.407; in test [17], 0.634; in test [18], -0.402. Also, the z-score in [2] came out at 0.182. The composite Z-score in [11] is -0.0505 (inactive).

Turning to `CCCN1C(=O)[C@@]2(Cc3ccccc3)N=C(c3ccc(OCCCO)cc3)O[C@H]2c2ccccc21`, the composite z-score is 1.36 in test [1]; 0.133 in [3]; -0.141 in test [4]; -0.489 in test [5]; -0.101 in test [6]; 0.195 in test [7]. The composite z-score in test [8] worked out at 0.0716; in test [9] it was 1.48; in test [10], 1.6; with Albumin (Bos taurus), 0.508; in test [12] it was 0.204; in [13] it was 0.0055. Further, the composite z-score in test [14] turned out to be 0.329; in test [15] it was 2.69; in [16] it was 0.688; in the test on Sam68 (KHDRBS1) it was 1.3; in test [17], 0.804; in [18], 0.96. This compound registered a z-score in [2] of -2.1. Besides, the composite Z-score in test [11] is 0.72 (inactive).

On to `COc1ccc([Si](C)(C)[C@@H]2[C@@H](CCO)O[C@]3(C(=O)N(Cc4ccccc4)c4ccc(N5CCCCC5=O)cc43)[C@H]2C)cc1`, for which the composite z-score was 1.4 in [1]; 0.489 in [3]; 0.972 in test [4]; 0.0653 in [5]; -0.122 in test [6]; -0.2 in [7]. For the same compound, the composite z-score is -0.352 in test [8]; 0.678 in test [9]; 1.08 in test [10]; 0.375 in the test with Albumin (Bos taurus); 0.924 in test [12]; -0.108 in test [13]. In addition, the composite z-score amounted to 0.08 in [14]; 0.72 in test [15]; 0.0284 in test [16]; 1.31 with Sam68 (KHDRBS1); 0.212 in test [17]; 1.12 in test [18]. Further, the z-score in test [2] was -5.21. Also, the composite Z-score in [11] was -0.364 (inactive).

Regarding `COC(=O)[C@H]1N=C(c2ccc(OCCCO)cc2)O[C@H]1c1ccccc1CN=[N+]=[N-]`, the composite z-score in test [1] is 1.05; in test [3], -1.16; in test [4], 0.452; in [5], 0.516; in [6], 0.0495; in [7], 0.105. Moreover, the composite z-score was 1.64 in test [8]; 0.431 in test [9]; 0.534 in test [10]; 0.394 with Albumin (Bos taurus); 0.23 in test [12]; -0.0174 in [13]. Moreover, the composite z-score in test [14] is 0.41; in [15] it was 1.78; in [16], 0.427; with Sam68 (KHDRBS1), 0.0826; in [17] it was -0.935; in test [18], 0.8. For the same compound, in test [2], the z-score was -2.03. The composite Z-score in test [11] is -0.391 (inactive).

As to `COC(=O)c1ccc(OC)c(/C=C\CC(CCc2ccccc2)OC(=O)c2ccncc2)c1` (stereo not given), the composite z-score is -0.0796 in test [1]; 1.45 in test [3]; -1.61 in [4]; -1.72 in [5]; -0.25 in [6]; -0.117 in test [7]. The composite z-score was -0.385 in test [8]; 0.489 in [9]; 1.65 in test [10]; -0.805 with Albumin (Bos taurus); -0.26 in test [12]; -0.225 in [13]. The composite z-score was 0.388 in [14]; 0.721 in test [15]; 0.863 in test [16]; 0.0029 in the test with Sam68 (KHDRBS1); 1.52 in test [17]; -0.363 in test [18]. In addition, in test [2], the z-score was -0.578. Moreover, in test [11], the composite Z-score is 0.302 (inactive).

Turning to `C=C(C(=O)CC[C@H](OC(=O)c1cccnc1)c1ccc(OCCO)cc1)C(C)C`, the composite z-score is 1.33 in test [1]; 0.242 in [3]; 0.098 in [4]; -1.01 in test [5]; -0.0704 in [6]; -0.142 in test [7]. Besides, the composite z-score in test [8] is -0.196; in test [9], 1.68; in test [10], 1.11; with Albumin (Bos taurus) it was 0.335; in [12], 0.0571; in test [13], -0.105. Moreover, the composite z-score amounted to 0.695 in [14]; 0.706 in [15]; 0.296 in test [16]; 1.13 in the test with Sam68 (KHDRBS1); 0.274 in test [17]; 1.12 in test [18]. Moreover, the z-score in test [2] was -3.29. Besides, the composite Z-score in [11] is -0.496 (inactive).
